40 compounds from PubChem BioAssay (Tox21) can be followed below.

Structures are written as SMILES. Records with an inconclusive call do not appear. Where a call stands in place of a potency, no number is given. Active and inactive are the calls of the source. Calls follow the shape of the full dose curve.
Potency is read from the fitted curve at half-maximal effect.

The nature of the assay: qHTS assay for small molecules that induce genotoxicity in human embryonic kidney cells expressing luciferase-tagged ATAD5 - cell viability (AID 651634). Also: nearly all actives have a fitted effect of over 25% in size. The following applies: HEK293T ATAD5-luc cells viability, CellTiter-Fluor, 15.5 h; series mostly up to 83.3 µM. The source says: National Center for Advancing Translational Sciences [NCATS]
NIH Chemical Genomics Center [NCGC]
U.S. Environmental Protection Agency [EPA]
National Institutes of Environmental Health Sciences [NIEHS]
National Toxicology Program [NTP]
U.S. Food and Drug Administration [FDA]
Enhanced Level of Genome Instability Gene 1 (ELG1; human ATAD5) protein levels increase in response to various types of DNA damage. Using a luciferase reporter-gene tagged with ElG1, a cell-based assay [developed by Kyungjae Myung, NHGRI, NIH] was used to measure the induction of ATAD5 in human embryonic kidney cells (HEK293T). So, increase in luciferase activity can be used to identify the compounds that cause genetic stress. In addition to genotoxicity, these cells were also used to test for cytotoxicity by measuring the protease activity within live cells.
Tox21 Assay Protocol Summary:
For cytotoxicity screening, 2,000 cells in 5 uL/well were dispensed into white, solid-bottom 1536-well plates using a Multidrop Combi (Thermo Scientific) dispenser. Following transfer of 23 nL compound or DMSO vehicle by a pin tool, the plates were incubated 15.5 hr at 37C and 5% CO2. 1 ul CellTiter-Fluor reagent (Promega, Madison, WI) was then added to each plate and following 30 min incubation at 37C, fluorescence intensity was quantified on a ViewLux CCD-based plate reader.
Background: qHTS replaces the single test concentration by a dilution series.
`CCCCCCCCCCCCCC[P+](CCCCCC)(CCCCCC)CCCCCC` (tested in a mixture with another compound): the Potency was 21.7 µM (active).

In the case of `CCCN(CC)CC1COC2(CCC(C(C)(C)C)CC2)O1` (stereo not given), the Potency entry was “inactive”.

For the compound `[CH3][Hg][Cl]`, the Potency is 27.2 µM (active).

In the case of `CN(C)C1CSSSC1`, the Potency result is “inactive”.

Consider `C=CCC1=C(C)C(OC(=O)C2C(C=C(C)C)C2(C)C)CC1=O` (stereo not given), for which the Potency result was “inactive”.

In the case of `O=C(CCl)C(Cl)Cl`, the Potency was 55 µM (active).

With `N#CCCSCCC#N`, the Potency entry was “inactive”.

Consider `Clc1ccc(CCC(Cn2ccnc2)Sc2c(Cl)cccc2Cl)cc1` (stereo not given), for which the Potency entry is “inactive”.

Consider `S=C=Nc1cccc2ccccc12`, for which the Potency result was “inactive”.

With `[Hg+2].[I-].[I-]`, the Potency was 61.1 µM (active).

As to `Nc1ccccc1C(=O)OC/C=C/c1ccccc1`, the Potency result is “inactive”.

For `Fc1cccc(Cl)c1CCl`, the Potency entry is “inactive”.

Turning to `COP(=O)(OC)SCn1c(=O)oc2cc(Cl)cnc21`, the Potency entry was “inactive”.

As for `CC(C)(C)c1cc([N+](=O)[O-])cc(C(C)(C)C)c1O`, the Potency is 13.7 µM (active).

For the compound `CCOP(=S)(OCC)OC(Cl)C(Cl)(Cl)Cl` (stereo not given), the Potency entry was “inactive”.

Turning to `CC(=O)O[C@H]1CC[C@@]2(C)C(=CC[C@@H]3[C@@H]2CC[C@]2(C)C(=O)CC[C@@H]32)C1`, the Potency result is “inactive”.

With `ClC1=C(Cl)[C@]2(Cl)[C@H]3[C@H]([C@H]4C=C[C@H]3C4)[C@@]1(Cl)C2(Cl)Cl`, the Potency entry is “inactive”.

With `CC(C)(C)c1ccc(CSc2cnn(C(C)(C)C)c(=O)c2Cl)cc1`, the Potency entry is “inactive”.

On to `COc1cccc(C(=O)CCN[C@@H](C)[C@H](O)c2ccccc2)c1`, for which the Potency result was “inactive”.

As to `c1ccc2cc3c(cc2c1)-c1cccc2cccc-3c12`, the Potency result was “inactive”.

Take `CC(C)N1C(=O)N(c2ccccc2)CSC1=NC(C)(C)C`: the Potency entry was “inactive”.

As for `CC(C)CCCCCOC(=O)c1ccccc1C(=O)OCCCCCC(C)C`, the Potency result is “inactive”.

Regarding `CCCOCC(=Nc1ccc(Cl)cc1C(F)(F)F)n1ccnc1`, the Potency is 61.1 µM (active).

As to `CCCCCCCCc1ccc(O)cc1`, the Potency result was “inactive”.

`O=S(=O)(c1ccc(Cl)cc1)c1ccc(Cl)cc1`: the Potency entry was “inactive”.

Turning to `Oc1ccc(C(=C(Cl)Cl)c2ccc(O)cc2)cc1`, the Potency result is “inactive”.

In the case of `CC(C)[C@H](C(=O)OC(C#N)c1cccc(Oc2ccccc2)c1)c1ccc(OC(F)F)cc1` (stereo not given in full), the Potency entry was “inactive”.

In the case of `Cc1ccc(OP(=O)(Oc2ccccc2)Oc2ccccc2)cc1`, the Potency result was “inactive”.

Take `Clc1ccc(-c2ccc(Cl)c(Cl)c2Cl)c(Cl)c1Cl`: the Potency result is “inactive”.

For the compound `CCC(C)(C)C(=O)OC1=C(c2ccc(Cl)cc2Cl)C(=O)OC12CCCCC2`, the Potency entry was “inactive”.

Consider `Clc1ccc(C(c2ccccc2Cl)C(Cl)(Cl)Cl)cc1` (stereo not given), for which the Potency entry is “inactive”.

On to `CC1(C)[C@H](C(=O)O[C@H](C#N)c2cccc(Oc3ccccc3)c2)[C@@H]1/C=C(\Cl)C(F)(F)F`, for which the Potency result was “inactive”.

As to `CCC(C)c1cc([N+](=O)[O-])cc([N+](=O)[O-])c1OC(=O)C=C(C)C` (stereo not given), the Potency is 30.6 µM (active).

As for `CCCSP(=O)(OCC)SCCC`, the Potency result was “inactive”.

In the case of `CNC(C)Cc1ccc2c(c1)OCO2` (stereo not given), the Potency result is “inactive”.

On to `ClC1=C(Cl)C2(Cl)C3C(Cl)C(Cl)CC3C1(Cl)C2(Cl)Cl` (stereo not given), for which the Potency entry is “inactive”.

Turning to `FC(Cl)(Cl)Cl`, the Potency result was “inactive”.

Consider `BrC(Br)Br`, for which the Potency entry is “inactive”.

On to `CC1(c2ccc(Oc3ccccc3)cc2)OC(=O)N(Nc2ccccc2)C1=O` (stereo not given), for which the Potency entry was “inactive”.

With `N#CC(Cl)Cl`, the Potency entry is “inactive”.
